Screening results deposited in PubChem by National Center for Advancing Translational Sciences (NCATS).
Giardia killer = Small Molecules that selectively kill Giardia lamblia: qHTS; activity change, % at 7.66 µM, hits read low; 340,000 compounds, 0.15% hits; Giardia lamblia trophozoite viability; in the data active = activity change below about -80%; inconclusive = between about -30% and that limit;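 also: parasites exposed to compound for two days anaerobically before the ATP read; % is scaled to controls: 0 for no effect and ±100 for the full control effect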
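Media and compound were dispensed first, then trophozoites at 100 cells/well; plates sat 48 hrs at 37 deg C without oxygen before ATP luminescence reagent was added and read after 15-30 min at room temperature.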
miR-21 reporter = qHTS Assay for Modulators of miRNAs and/orActivators of miR-21 | 340,000 tested, under 10 active | HeLa miR-21 FLuc reporter, luciferase, 48 h | Potency, µM (doses to about 38.3 µM), without a hit: at the top dose activity change, positive = activation, most hits filed as activators;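 also: % of control where 0% means no effect; miR-21 action dims this reporter so a rising signal means less miR-21 action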
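HeLa miR-21-FLuc reporter line, endogenous miR-21; 2000 cells/well in DMEM/10% FBS; compound titration up to ~40uM final, 48 h, 37 degree Celsius; luciferase detection reagent, 15 min lysis, CCD luminescence.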
GALK inhibitor = qHTS Assay for Inhibitors of Human Galactokinase (GALK) | Potency, µM (doses to about 57.5 µM), inactives show top-dose activity change, negative = inhibition, usual class: inhibitors | P51570 | AID 1868, 2009 | 270,000 compounds, 0.007% hits | Purified GALK, Kinase-Glo residual ATP luminescence; also: potency is read from the fitted curve at half-maximal effect; % is scaled to controls: 0 for no effect and ±100 for the full control effect
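Human GALK (5 nM) with 35 uM ATP and 100 uM galactose in 20 mM HEPES pH 8.0, 5 mM MgCl2, 60 mM NaCl, 1 mM DTT, 0.01% BSA. After 1 h at room temperature, leftover ATP was read by Kinase-Glo Plus luminescence.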
B2AR arrestin = qHTS assay of beta-arrestin-biased ligands of beta2-adrenergic receptor. Beta-2 adrenergic receptor (Homo sapiens), P07550. beta-arrestin recruitment to beta2AR, cell-based reporter. Potency, µM (highest dose often 46.1 µM), for the others: at the top dose activation, actives largely listed as activators. 330,000 compounds, 0.02% hits;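 also: potency is read from the fitted curve at half-maximal effect; 0% = DMSO controls and full agonism = EC100 isoproterenol or metaproterenol; nearly all actives have a fitted effect of over 65% in size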
Target sequence (P07550 whole entry, looked up): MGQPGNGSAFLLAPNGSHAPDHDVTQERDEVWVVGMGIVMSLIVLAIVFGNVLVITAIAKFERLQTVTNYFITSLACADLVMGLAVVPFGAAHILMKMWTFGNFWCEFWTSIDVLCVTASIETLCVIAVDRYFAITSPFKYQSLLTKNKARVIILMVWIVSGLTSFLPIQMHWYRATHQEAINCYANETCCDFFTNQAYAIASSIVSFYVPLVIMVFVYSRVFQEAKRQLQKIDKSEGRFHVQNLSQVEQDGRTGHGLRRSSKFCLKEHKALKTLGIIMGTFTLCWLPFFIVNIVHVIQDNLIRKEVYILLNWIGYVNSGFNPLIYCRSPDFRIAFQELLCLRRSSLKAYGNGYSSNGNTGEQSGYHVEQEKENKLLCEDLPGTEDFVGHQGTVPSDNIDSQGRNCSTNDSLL
uPA surface inh = qHTS for Inhibitors of Cell Surface uPA Generation. cell surface uPA generation assay, qHTS. Potency, µM (titrated, usually from 38.3 µM), inactives show at the highest dose activity change, negative = inhibition, hits mostly inhibitors. 330,000 compounds, 0.31% hits; active = well fitted inhibition curve with a large enough effect; inconclusive = small, poorly fitted or top-dose-only effect; inactive = no such curve, though single readings can be large or run the other way; tested in mouse RAW 264.7 cells; also: potency is read from the fitted curve at half-maximal effect; % is scaled to controls: 0 for no effect and ±100 for the full control effect; nearly all actives have a fitted effect of over 55% in size
FBPA coupling cs = qHTS Assay for Inhibitors of Fructose-1,6-bisphosphate Aldolase from Giardia Lamblia: Coupling assay counterscreen. 290,000 compounds, 0.67% hits. coupling enzyme system counterscreen, AmpLite Red fluorescence. activity change, negative = inhibition, % at 58.2 µM, hits read low. AID 2472, 2010; in the data active = activity change below about -30%; also: % is scaled to controls: 0 for no effect and ±100 for the full control effect
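Coupling enzymes only (glyceraldehyde-3-phosphate) + compound, at 57.5 uM final, 10 min RT; add substrate/coupling/AmpLite Red mix, 20 min RT; fluorescence ex 525/em 598 nm. Actives flag coupling-system interference.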
* marks the source's active call; other numbers are inactive results; u = inconclusive; x = no result given; ! = not confirmed by another sample. Hits are enriched below; roughly 0.92% of the tested compounds scored in any of these assays. Unless noted, calls follow the shape of the dose curve; as a rule, active = well fitted curve in the direction sought with a large enough effect; inconclusive = small, poorly fitted or top-dose-only effect, or another doubt; inactive = no such curve, though single readings can be large; an effect the other way counts as inactive or inconclusive.

SMILES | Giardia killer | miR-21 reporter | GALK inhibitor | B2AR arrestin | uPA surface inh | FBPA coupling cs
COC(=O)CCC(=O)OC1(C)C(=O)C=C2C=C(C3CC3)N(C3CCCCC3)C=C2C1=O (stereo unspecified) | 2 | 1% | 5% | 0% | 8% | -41*
O=C1C(=O)N(CCS(=O)(=O)c2ccccc2)c2ccc(Cl)cc21 | -14 | 19% | -1% | 0% | u | -29
COc1ccc(NCc2nnc(SCC(=O)N3CCCc4ccccc43)n2C)cc1 | -3 | -5% | 3% | 0% | -7% | -38*
Cc1ccccc1C(=O)Nc1nc2c(s1)CC(C(C)(C)C)CC2 (stereo unspecified) | x | -7% | x | x | x | x
CC(=O)c1ccc(NC(=O)c2ccc([N+](=O)[O-])o2)cc1 | -101* | 8% | 0% | 3% | u | -4
Cc1cc(C)cc(NC(=O)c2ccc([N+](=O)[O-])o2)c1 | -95* | 25% | -1% | -1% | -19% | -5
CCN(CC)S(=O)(=O)c1ccc(N2CCOCC2)c(NC(=O)c2cccc3ccccc23)c1 | -10 | -12% | 1% | 0% | -14% | 3
COC(=O)c1cc2occc2n1Cc1ccc(F)cc1Cl | x | -13% | x | x | x | x
CC1(C)CC(=O)c2c(oc3cc(O)c(O)cc23)C1 | -7 | -32% | -1% | 0% | -10% | -62*!
CCOc1ccc(CNC(=O)Cn2ccc3cc(S(=O)(=O)N4CCCCCC4)ccc32)cc1 | 31 | 3% | -11% | -1% | 1µM* | 1
c1coc(-c2nnc(-c3ccco3)nn2)c1 | -26 | -41% | 3% | 0% | -8% | -44*
Cc1ccc(-c2ccc(CCC(=O)O)n2-c2ccc(C(C)C)cc2)cc1 | x | -8% | x | x | x | x
O=C1c2ccccc2-c2nnc(-c3ccc(O)cc3)cc21 | 0 | 24% | -5% | 0% | u | -2
CCN1CCN(c2ccc(NC(=O)c3ccccc3F)cc2Cl)CC1 | 17 | -62% | -1% | 0% | -4% | 1
O=C(O)Cc1ccc(N=Cc2c(O)ccc3ccccc23)cc1 | -20 | -2% | 0% | -1% | -8% | -18
COC1=C(N)C(=O)c2nc(-c3nc(C(=O)O)c(C)c(-c4ccc(OC)c(OC)c4O)c3N)ccc2C1=O | u | u | 8.9µM* | -2% | -84% | -64*
COc1cccc(CSc2nc3ccccc3[nH]2)c1 | -13 | -41% | 0% | 7% | 8.9µM* | -6
N#C/C(=C\c1ccc(N2CCOCC2)o1)c1ccccc1 | -3 | u | 5% | 0% | -27% | -44*
Cc1oc(C(=O)Nc2ccc(O)cc2)cc1COc1ccccc1 | 4 | -14% | -2% | 0% | -5% | -32*
Cc1ccc(CN2CCN(C3CCN(C(=O)Nc4ccccc4C(F)(F)F)CC3)C(=O)C2=O)cc1 | x | 7% | x | x | x | x
O=C(Nc1ccc(Oc2ccccc2)cc1)C1CCN(S(=O)(=O)c2ccccc2)CC1 | x | 24% | x | x | x | x
O=C(NCCCN1CCOCC1)c1ccc2c(c1)N(Cc1c(F)cccc1Cl)C(=O)c1ccccc1S2 | 32 | 15% | 4% | 0% | 4.5µM* | x
CSc1ccc(C2C(C#N)=C(N)Oc3c2ccc(=O)c2c(C)oc(C)c32)cc1 (stereo unspecified) | 4 | -1% | 0% | 0% | -9% | -36*
CCOC(=O)c1cc(-c2cccnc2)nn1-c1ccccc1 | -13 | -1% | 12% | -1% | -10% | -6
CCN(Cc1ccccc1)S(=O)(=O)c1ccc(C(=O)Nc2nnc(C3CC3)o2)cc1 | -19 | 29% | 1% | 0% | 3.5µM* | 13
SMILES | Giardia killer | miR-21 reporter | GALK inhibitor | B2AR arrestin | uPA surface inh | FBPA coupling cs
O=C(O)c1ccc(N=Cc2c(O)ccc3ccccc23)cc1 | 6 | 3% | -3% | 0% | -4% | -36*
O=[N+]([O-])c1c(NCc2ccccc2)cc(N2CCc3ccccc3C2)c2nonc12 | 3 | -2% | 0% | 0% | 0% | -40*
O=C(C1CCN(c2ncnc3c2sc2cccc(F)c23)CC1)N1CCCC1 | x | -25% | -2% | 0% | x | -44*
COc1ccc(-c2cn3nc(N4CCCC(C(=O)Nc5ccc(C)c(C)c5)C4)sc3n2)cc1 (stereo unspecified) | x | 2% | x | x | x | x
COc1ccc(CCC(=O)NCc2ccc3c(c2)CCN3C(=O)c2cccc(C)c2)cc1 | x | 4% | x | x | x | x
COC1=C2C[C@H](C)C[C@H](OC)[C@@H](O)[C@@H](C)C=C(C)[C@H](OC(N)=O)[C@@H](OC)C=CC=C(C)C(=O)NC(=CC1=O)C2=O | 6 | x | x | x | x | x
COC(=O)c1sc(NC(=O)COc2cccnc2[N+](=O)[O-])c(C(=O)OC)c1C | -82* | x | x | 0% | u | x
